Records with an inconclusive call do not appear. Activity calls are given as the source filed them. Unless noted, calls follow the shape of the full dose curve.
Key:
[1] = Nuclear factor erythroid 2-related factor 2/antioxidant responsive element (Nrf2/ARE) small molecule agonists: qHTS cell viability counter screen in human keratinocytes (AID 1919968; active = well fitted curve in the direction sought with a large enough effect in the repeat runs; an effect the other way counts as inactive or inconclusive; also: nearly all actives have a fitted effect of over 55% in size; also: potency is read from the fitted curve at half-maximal effect)
Summary of the method: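 Viability counter-screen: KeratinoSens reporter cells, DMSO-delivered compounds, 23 h at 37 C, CellTiter-Fluor fluorescence.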

[2] = Nuclear factor erythroid 2-related factor 2/antioxidant responsive element (Nrf2/ARE) small molecule agonists: luciferase reporter gene qHTS assay in human keratinocytes (AID 1919969); also: nearly all actives have a fitted effect of over 35% in size
[3] = target: Gonadotropin-releasing hormone receptor (Homo sapiens) (UniProt P30968); assay: Human gonadotropin-releasing hormone receptor (GnRHR) small molecule agonists, calcium flux assay in GnRHR-HEK293 cells (AID 1920063); also: nearly all actives have a fitted effect of over 35% in size
Chain of Gonadotropin-releasing hormone receptor (Homo sapiens) (P30968 whole entry, looked up): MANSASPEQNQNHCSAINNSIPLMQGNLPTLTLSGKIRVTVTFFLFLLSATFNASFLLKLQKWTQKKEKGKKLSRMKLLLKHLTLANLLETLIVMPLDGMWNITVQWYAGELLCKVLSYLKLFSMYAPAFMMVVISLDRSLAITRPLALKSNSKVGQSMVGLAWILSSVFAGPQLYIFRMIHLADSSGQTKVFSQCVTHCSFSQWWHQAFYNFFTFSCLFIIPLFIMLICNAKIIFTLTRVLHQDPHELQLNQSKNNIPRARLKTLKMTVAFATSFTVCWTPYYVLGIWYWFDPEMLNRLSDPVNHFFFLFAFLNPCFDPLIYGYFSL
Summary of the method: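 Tox21-format agonist screen using human GnRHR-expressing HEK293 cells and a fluorescent calcium dye; kinetic 3-min fluorescence reading after compound addition, 15-point concentration series run in triplicate.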

[4] = target: KiSS-1 receptor (Homo sapiens) (UniProt Q969F8); assay: Human kisspeptin (KISS1R) small molecule agonists, calcium flux assay in KISS1R-HEK293 cells (AID 1920064; active = well fitted curve in the direction sought with a large enough effect in the repeat runs; an effect the other way counts as inactive or inconclusive)
Chain of KiSS-1 receptor (Homo sapiens) (Q969F8 whole entry, looked up): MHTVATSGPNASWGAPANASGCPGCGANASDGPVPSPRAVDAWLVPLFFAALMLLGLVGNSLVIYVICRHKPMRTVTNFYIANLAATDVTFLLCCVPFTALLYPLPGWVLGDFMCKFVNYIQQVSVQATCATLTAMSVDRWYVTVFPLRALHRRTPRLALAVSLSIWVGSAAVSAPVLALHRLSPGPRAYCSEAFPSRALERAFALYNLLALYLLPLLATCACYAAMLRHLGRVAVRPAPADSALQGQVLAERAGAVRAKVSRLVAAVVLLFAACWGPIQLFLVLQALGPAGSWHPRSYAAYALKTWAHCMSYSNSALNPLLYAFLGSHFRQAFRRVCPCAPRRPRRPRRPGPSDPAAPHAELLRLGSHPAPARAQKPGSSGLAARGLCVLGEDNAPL
Summary of the method: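 Intracellular calcium mobilization in KISS1R-HEK293 cells was recorded by fluorescence (Ex/Em 480/540) for 3 min following compound addition to cells pre-loaded 1 h with calcium dye.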

[5] = G protein-coupled receptor (GPCR) small molecule agonists, calcium flux assay: HEK293 wild type cell line counter screen (AID 1920065)
Summary of the method: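 In this agonist-mode screen, ATP is the positive control and DMSO the vehicle. Cells grow 18 h before a 1 h dye incubation at 37 C; signal is taken at Ex/Em 480/540 over 3 min.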

[6] = p53 small molecule agonists, cell-based qHTS assay with human liver microsomes (AID 1963577)
Summary of the method: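 Cells carrying a p53-responsive bla reporter were rested 5 h (37 C, 5% CO2) before compound transfer. Human liver microsomes plus NADPH, 0.5 mg/mL final apiece, supplied metabolism during the 16 h 37 C exposure.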

[7] = p53 small molecule agonists, cell-based qHTS assay with rat liver microsomes (AID 1963578)
Summary of the method: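 Fluorescence from a beta-lactamase reporter under a p53 response element was measured after cells had been incubated 16 h at 37 C with test compound and rat liver microsomes plus NADPH (0.5 mg/mL final each).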

[8] = p53 small molecule agonists, cell-based qHTS assay with human liver microsomes: qHTS cell viability counter screen (AID 1963579); also: nearly all actives have a fitted effect of over 45% in size; also: potency is read from the fitted curve at half-maximal effect
Summary of the method: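 Seed p53RE-bla cells at 4,000 per well; incubate 5 h at 37 C; add compound, human liver microsomes and NADPH; incubate 16 h at 37 C; add CellTiter-Glo; after 30 min at room temperature, read luminescence.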

[9] = p53 small molecule agonists, cell-based qHTS assay with rat liver microsomes: qHTS cell viability counter screen (AID 1963580); also: nearly all actives have a fitted effect of over 45% in size
Summary of the method: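 p53RE-bla HCT-116 cells were exposed 16 h at 37 C to compounds with rat liver microsomes (0.5 mg/mL) and NADPH (0.5 mg/mL). Viability was measured in the same wells as ATP content by CellTiter-Glo luminescence.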

[10] = target: 5-hydroxytryptamine receptor 2A (Homo sapiens) (UniProt P28223); assay: 5-hydroxytryptamine receptor 2A (HTR2A) small molecule antagonists, cell-based qHTS assay (AID 1963586); also: nearly all actives have a fitted effect of over 45% in size
Chain of 5-hydroxytryptamine receptor 2A (Homo sapiens) (P28223 whole entry, looked up): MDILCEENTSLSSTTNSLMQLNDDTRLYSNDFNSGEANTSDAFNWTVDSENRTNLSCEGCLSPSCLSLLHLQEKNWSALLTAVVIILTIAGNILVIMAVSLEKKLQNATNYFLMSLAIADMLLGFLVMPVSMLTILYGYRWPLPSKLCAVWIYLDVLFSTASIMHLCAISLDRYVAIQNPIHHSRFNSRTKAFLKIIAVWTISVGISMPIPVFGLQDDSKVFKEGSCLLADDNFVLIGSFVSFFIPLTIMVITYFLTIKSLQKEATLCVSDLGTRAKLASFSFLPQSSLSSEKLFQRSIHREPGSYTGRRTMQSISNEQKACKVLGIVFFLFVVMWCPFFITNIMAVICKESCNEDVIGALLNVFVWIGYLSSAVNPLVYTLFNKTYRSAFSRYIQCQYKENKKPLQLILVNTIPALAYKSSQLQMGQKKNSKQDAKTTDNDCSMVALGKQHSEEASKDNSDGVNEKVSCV
Summary of the method: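 Antagonist-mode intracellular calcium assay: DOI (4 nM) added after 5 min compound pre-incubation at room temperature to dye-loaded HTR2A-CHO cells. Fluorescence followed for 3 min, sampled every second.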

[11] = target: 5-hydroxytryptamine receptor 2A (Homo sapiens) (UniProt P28223); assay: 5-hydroxytryptamine receptor 2A (HTR2A) small molecule agonists, cell-based qHTS assay (AID 1963587); also: nearly all actives have a fitted effect of over 30% in size
Summary of the method: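 CHO cells stably expressing human HTR2A, plated 18 h, loaded with calcium dye 1 h at 37 C. Agonist mode: compounds added and intracellular calcium fluorescence recorded kinetically for 2 min at 1 sec intervals.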

[12] = target: Muscarinic acetylcholine receptor M1 (Homo sapiens) (UniProt P11229); assay: Cholinergic receptor muscarinic 1 (CHRM1) small molecule agonists, cell-based qHTS assay (AID 1963589); also: nearly all actives have a fitted effect of over 35% in size
Chain of Muscarinic acetylcholine receptor M1 (Homo sapiens) (P11229 whole entry, looked up): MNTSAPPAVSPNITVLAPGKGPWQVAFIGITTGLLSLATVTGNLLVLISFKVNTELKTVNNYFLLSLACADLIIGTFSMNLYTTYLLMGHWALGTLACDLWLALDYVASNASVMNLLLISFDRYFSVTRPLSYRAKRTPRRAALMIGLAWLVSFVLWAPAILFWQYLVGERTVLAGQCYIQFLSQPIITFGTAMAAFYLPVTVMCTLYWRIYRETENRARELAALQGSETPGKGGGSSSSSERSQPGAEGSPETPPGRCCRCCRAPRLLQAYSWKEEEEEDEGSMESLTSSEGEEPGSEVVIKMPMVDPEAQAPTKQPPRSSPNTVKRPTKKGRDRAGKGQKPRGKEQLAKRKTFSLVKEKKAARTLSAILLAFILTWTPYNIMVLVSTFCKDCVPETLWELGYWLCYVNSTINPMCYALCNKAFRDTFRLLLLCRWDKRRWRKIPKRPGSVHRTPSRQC
Summary of the method: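 Stable CHRM1-CHO cells (human receptor) were incubated 18 h, dye-loaded for 1 h at 37 C and exposed to test compounds for agonist activity, with calcium-dependent fluorescence followed kinetically.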

[13] = target: Beta-2 adrenergic receptor (Homo sapiens) (UniProt P07550); assay: Adrenergic beta2 receptor (ADRB2) small molecule antagonists, cell-based qHTS assay (AID 1963592); also: series mostly up to about 92 µM; nearly all actives have a fitted effect of over 50% in size
Chain of Beta-2 adrenergic receptor (Homo sapiens) (P07550 whole entry, looked up): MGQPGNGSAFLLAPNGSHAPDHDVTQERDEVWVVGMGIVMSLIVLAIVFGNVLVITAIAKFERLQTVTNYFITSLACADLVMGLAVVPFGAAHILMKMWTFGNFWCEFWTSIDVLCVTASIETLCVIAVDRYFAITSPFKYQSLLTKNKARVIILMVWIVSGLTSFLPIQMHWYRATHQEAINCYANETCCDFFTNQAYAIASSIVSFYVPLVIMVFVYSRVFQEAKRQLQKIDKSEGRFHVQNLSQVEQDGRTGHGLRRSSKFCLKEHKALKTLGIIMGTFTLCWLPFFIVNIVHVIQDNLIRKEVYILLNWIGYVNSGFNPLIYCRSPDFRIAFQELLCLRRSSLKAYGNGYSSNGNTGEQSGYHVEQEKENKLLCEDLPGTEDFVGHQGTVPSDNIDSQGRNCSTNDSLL
Summary of the method: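 Cells (CHO, stable ADRB2 overexpression) incubated 18-20hr at 37C; compounds added from DMSO; agonist mix (1nM isoproterenol, 100uM IBMX, 25uM Ro-20-1724) added; 0.5hr RT; d2-cAMP and anti-cAMP-cryptate added; 1hr RT; 665/615 nm read.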

[14] = target: D(2) dopamine receptor (Homo sapiens) (UniProt P14416); assay: Dopamine D2 receptor (DRD2) small molecule agonists, cell-based qHTS assay (AID 1963594); also: nearly all actives have a fitted effect of over 35% in size
Chain of D(2) dopamine receptor (Homo sapiens) (P14416 whole entry, looked up): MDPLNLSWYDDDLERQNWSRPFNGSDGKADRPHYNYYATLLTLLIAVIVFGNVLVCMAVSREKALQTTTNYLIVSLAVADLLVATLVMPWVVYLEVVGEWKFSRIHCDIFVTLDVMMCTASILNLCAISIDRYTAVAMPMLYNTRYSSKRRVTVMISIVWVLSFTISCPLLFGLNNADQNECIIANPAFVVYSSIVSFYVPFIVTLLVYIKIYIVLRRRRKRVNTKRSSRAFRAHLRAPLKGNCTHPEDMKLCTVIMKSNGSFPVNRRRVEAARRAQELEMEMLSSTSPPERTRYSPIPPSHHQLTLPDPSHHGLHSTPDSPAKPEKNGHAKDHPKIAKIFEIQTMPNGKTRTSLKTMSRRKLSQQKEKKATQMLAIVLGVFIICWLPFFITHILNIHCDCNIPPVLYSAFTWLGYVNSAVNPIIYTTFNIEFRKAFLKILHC
Summary of the method: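 HEK293 cells stably expressing human DRD2, pre-treated with PDE inhibitor Ro20-1724 (0.1 mM final) and compound 10 min at room temperature, then stimulated with NKH477 (200nM […]) for 30 min. cAMP read by HTRF (665/620 nm).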

[15] = target: D(2) dopamine receptor (Homo sapiens) (UniProt P14416); assay: Dopamine D2 receptor (DRD2) small molecule antagonists, cell-based qHTS assay (AID 1963595; active = well fitted inhibition curve with a large enough effect in the signal ratio in the repeat runs, with a control signal flat; the % refers to the signal ratio)
Summary of the method: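 Stable D2 receptor HEK293 line, 24 h after seeding. Compound preincubated 10 min, then quinpirole (12 nM) with forskolin analogue NKH477 (200 nM), 30 min, room temperature. Detection by time-resolved FRET of cAMP.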

[16] = target: Muscarinic acetylcholine receptor M1 (Homo sapiens) (UniProt P11229); assay: Cholinergic receptor muscarinic 1 (CHRM1) small molecule antagonists, cell-based qHTS assay (AID 1963588); also: nearly all actives have a fitted effect of over 40% in size
Summary of the method: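 CHRM1-CHO calcium-flux assay, antagonist mode. Cells were seeded 18 h, dye-loaded 1 h at 37 C and given compound for 5 min at RT, then acetylcholine was added at 50nM. FDSS fluorescence was read 3 min; 15 concentrations, three runs.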

[17] = p53 small molecule agonists, cell-based qHTS assay (AID 1963582; active = well fitted activation curve with a large enough effect in the signal ratio in the repeat runs, not every such curve was filed as active; the % refers to the signal ratio; also: potency is read from the fitted curve at half-maximal effect)
Summary of the method: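 Agonist activity was scored from beta-lactamase FRET fluorescence in p53RE-bla cells treated 16 h at 37 C with compounds in DMSO, substrate incubation being 2 h at room temperature.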

[18] = cAMP Responsive Elements (CRE) small molecule agonists, cell-based qHTS assay (AID 1963590)
Summary of the method: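 FRET-based beta-lactamase readout (LiveBLAzer B/G, 2 h RT) quantified CRE activation in HEK 293T CRE-bla cells after 3 h treatment with DMSO-dissolved compounds.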

[19] = cAMP Responsive Elements (CRE) small molecule antagonists, cell-based qHTS assay (AID 1963591; active = well fitted inhibition curve with a large enough effect in the signal ratio in the repeat runs, not every such curve was filed as active; the % refers to the signal ratio)
Summary of the method: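 qHTS in CRE-bla HEK 293T cells: compound in DMSO, then 0.25 uM NKH477 (final), 3 h at 37 °C/5% CO2; beta-lactamase FRET read-out after 2 h substrate incubation.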

Measured: Potency

CC1=C2[C@H](/C=C(\C)C(=O)O)CC[C@@H](C)[C@H]2CC1
active: [1] 44.9 µM | [8] 29.9 µM
not listed: [16] | [17] | [18] | [19]
inactive: all other assays above

CC(C(=O)O)c1ccc2c(c1)Cc1cccnc1O2 (stereo not drawn)
not listed: [12] | [15] | [17] | [18] | [19]
inactive: all other assays above

CC(=O)Nc1cccc(C)c1
not listed: [10] | [16] | [19]
inactive: all other assays above

Nc1ccn([C@@H]2O[C@H](CO)[C@@H](O)C2(F)F)c(=O)n1
active: [17] 0.199 µM
not listed: [10] | [11] | [12] | [13] | [14] | [16]
inactive: all other assays above

C[C@H](N)[C@H](O)c1cccc(O)c1
not listed: [10] | [11]
inactive: all other assays above

Nc1ncnc2c1ncn2[C@@H]1O[C@H](CO)[C@@H](O)[C@H]1O
not listed: [14] | [17]
inactive: all other assays above

CCOC(=O)CC(C)O (stereo not drawn)
not listed: [12] | [17] | [19]
inactive: all other assays above

From PubChem BioAssay (Tox21)
